Source: PubChem (National Center for Advancing Translational Sciences (NCATS))
Rows were chosen to be rich in hits. Some 10% of all compounds tested hit in one or more screens of this group.
GLS inhibitor: glutaminase GLS (human) inhibition; O94925; GLS enzymatic activity, qHTS titration; Potency, µM (top dose mostly 45.5 µM), for inactives: at the highest dose activity change, negative = inhibition, most hits filed as inhibitors; hit rate 0.21% among 410,000; AID 624170; note: % is set by controls: 0 for no effect and ±100 for the full control effect
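Assay buffer: 45 mM KH2PO4 pH 8.2, 0.02% Tween-20. hKGA acts on L-glutamine (1 mM solution added); product glutamate is reported by an oxidase/peroxidase Amplex Red coupling, with fluorescence taken at baseline and 30 min.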
HP1b chromo inh: HP1-beta chromodomain-methylated histone interaction inhibition | AlphaScreen HP1-beta / biotin-H3K9me3 peptide binding | Potency, µM (doses to about 114 µM), without a hit: at the highest dose activity change, negative = inhibition, hits mostly inhibitors | hit rate 0.56% among 390,000 | AID 540317; note: nearly all actives have a fitted effect of over 70% in size
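HP1-beta protein (50 nM final) preincubated 30 min at room temperature with biotinylated H3(1-18)K9me3 peptide (50 nM) in PBS pH 7.4, 0.01% Tween-20, then compound added for 30 min. AlphaScreen streptavidin donor/nickel chelate acceptor beads (10 ug/mL final), 30 min dark, luminescence read.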
BAZ2B block: blocks human BAZ2B; Q9UIF8; AlphaScreen BAZ2B-H3K14Ac peptide displacement; Potency, µM (top dose mostly 114 µM), inactives show top-dose activity change, negative = inhibition, actives largely listed as inhibitors; hit rate 4.4% among 360,000; AID 504333; note: % is set by controls: 0 for no effect and ±100 for the full control effect; nearly all actives have a fitted effect of over 60% in size
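Complex of BAZ2B and biotin-H3K14Ac (50 nM apiece) forms over 30 min at RT, then faces library compounds up to 110 uM for another 30 min; AlphaScreen beads added, 20 min dark incubation, luminescence read.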
L3MBTL1 inh: blocks human L3MBTL1 | Potency, µM (titrated, usually from 57.1 µM), inactives show at the top dose activity, negative = inhibition, hits mostly inhibitors | AlphaScreen L3MBTL1–H3K9me1 peptide binding | AID 485360 | hit rate 0.66% among 230,000 | Q9Y468; note: % is set by controls: 0 for no effect and ±100 for the full control effect; nearly all actives have a fitted effect of over 60% in size
Target sequence (Q9Y468 whole entry, looked up): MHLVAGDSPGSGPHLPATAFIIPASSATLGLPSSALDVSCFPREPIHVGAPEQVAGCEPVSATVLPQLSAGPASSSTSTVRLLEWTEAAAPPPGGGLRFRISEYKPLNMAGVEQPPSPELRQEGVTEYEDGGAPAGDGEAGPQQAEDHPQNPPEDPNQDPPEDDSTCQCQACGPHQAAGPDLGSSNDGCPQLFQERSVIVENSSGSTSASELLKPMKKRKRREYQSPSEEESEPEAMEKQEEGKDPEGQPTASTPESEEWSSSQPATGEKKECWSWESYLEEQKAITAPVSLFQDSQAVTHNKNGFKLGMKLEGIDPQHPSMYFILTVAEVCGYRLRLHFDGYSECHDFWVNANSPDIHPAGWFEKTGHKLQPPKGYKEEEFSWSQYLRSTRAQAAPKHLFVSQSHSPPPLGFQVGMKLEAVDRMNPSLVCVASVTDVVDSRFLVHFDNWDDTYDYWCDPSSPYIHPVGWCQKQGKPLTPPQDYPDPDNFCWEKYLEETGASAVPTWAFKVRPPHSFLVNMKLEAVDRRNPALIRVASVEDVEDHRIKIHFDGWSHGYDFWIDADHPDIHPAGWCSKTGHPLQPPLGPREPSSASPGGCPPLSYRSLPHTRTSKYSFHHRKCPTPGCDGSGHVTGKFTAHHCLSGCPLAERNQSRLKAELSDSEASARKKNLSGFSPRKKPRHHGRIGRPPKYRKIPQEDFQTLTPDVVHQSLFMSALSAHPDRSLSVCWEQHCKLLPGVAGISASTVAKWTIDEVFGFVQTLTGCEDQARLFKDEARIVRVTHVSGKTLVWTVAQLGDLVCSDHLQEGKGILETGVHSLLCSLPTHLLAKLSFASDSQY
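Displacement of a biotinylated histone H3(1-15) peptide monomethylated at Lys9 (75 nM) from L3MBTL1 (50 nM) was measured by AlphaScreen after a 30 min room-temperature compound incubation; cefsulodin titration served as intraplate control.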
G9a block: G9a (human) methyltransferase inhibition; Q96KQ7; G9a H3K9 monomethylation, AlphaScreen, 2 h; Potency, µM (doses to about 102 µM), without a hit: at the top dose activity, negative = inhibition, usual class: inhibitors; hit rate 8.8% among 350,000; AID 504332; note: % is set by controls: 0 for no effect and ±100 for the full control effect; nearly all actives have a fitted effect of over 75% in size
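G9a (20 nM) was preincubated 15 min with compound, then reacted 2 h at room temperature with 500 nM biotin-H3K9 peptide and 20 µM SAM. Monomethyl-H3K9 detected by AlphaScreen using anti-H3K9me1 antibody.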
JMJD2A Tudor: blocks the human JMJD2A Tudor domain | Potency, µM (highest dose often 114 µM), for the others: at the top dose activity change, negative = inhibition, most hits filed as inhibitors | AlphaScreen JMJD2A-Tudor / H3K4me3 peptide binding | hit rate 4.4% among 390,000 | O75164; note: % is set by controls: 0 for no effect and ±100 for the full control effect; nearly all actives have a fitted effect of over 50% in size
Starred values were filed as active, the others as inactive; ? = inconclusive; . = no result shown; [ ] = dose if it differs, or a comment. Calls come from the whole dose curve; as a rule, active = well fitted curve in the direction sought with a large enough effect; inconclusive = small, poorly fitted or top-dose-only effect, or another doubt; inactive = no such curve, though single readings can be large; an effect the other way counts as inactive or inconclusive. Potency is the fitted concentration of half-maximal effect.

SMILES | GLS inhibitor | HP1b chromo inh | BAZ2B block | L3MBTL1 inh | G9a block | JMJD2A Tudor
Brc1cccc(-c2nnn3c2nc(NCc2ccc4c(c2)OCO4)c2ccccc23)c1 | 0% | 49% | 10% | . | -27%[59 µM] | 11%
O=C(OCC(=O)N1CCN(C(=O)c2ccco2)CC1)c1cc(-c2ccco2)nc2ccccc12 | 4% | 32µM* | 20µM* | 8.9µM* | . | 40µM*
COc1ccc(Cn2nnnc2C(c2cccnc2)N2CCN(c3ccc(O)cc3)CC2)cc1 (configuration not stated) | 47% | ? | -1% | -8% | ? | ?
CC[n+]1c(/C=C(\C)Nc2ccccc2)sc2ccccc21 | -8% | 24% | 50µM* | 0% | ? | -24%
C/C(=N\NC(=S)Nc1cccc(C)c1)c1cccc(N)c1 | 15% | ? | ? | -2% | ? | ?
CC(=O)c1sc2c(c1C)c(=O)n(-c1ccc(Cl)cc1)c(=O)n2Cc1cc(=O)n2cc(Cl)ccc2n1 | -3% | 24% | -1% | . | -5%[59 µM] | 3%
CCOC(=O)c1c(-c2ccccc2)csc1NC(=O)C(C)NCCCN1CCOCC1 (configuration not stated) | 25% | ? | 40µM* | -17% | 11µM* | 50µM*
Fc1ccccc1/C=N/n1cnnc1 | -2% | 31% | -3% | 5% | 9%[59 µM] | -27%
CCCNC(=O)c1ccccc1NC(=O)c1nsc2ccccc12 | -4% | 37%[57 µM] | 2% | . | -1%[59 µM] | -12%
Cc1cccc(NC2=NCC(=O)N2Cc2cccs2)c1 | -9% | 14% | ? | 5% | 71µM* | -1%
c1ccc(NNC2=NCCS2)cc1 | ? | ? | -14% | . | 50µM* | 4µM*
Cc1ccc2c(c1)-c1c(c(C(=O)N3CCN(c4cc(Cl)ccc4C)CC3)nn1C)CS2 | -7% | -4% | -17% | . | -10%[59 µM] | -14%
Cc1cc(NC(=O)Cc2ccsc2)ccc1Br | -1% | 48% | 8% | . | -11% | -4%
CN1CCN(C(=O)/C(=C/c2ccccc2)c2ccccc2)CC1 | 3% | 6% | 11% | . | -7% | -9%
CCn1c(C)c(C)c2cc(C(=O)NC3CCCCCC3)ccc21 | 7% | -19%[57 µM] | 35µM* | . | -6% | ?
CC(CCc1ccccc1)N1CCN(Cc2ccccc2)CC1 (configuration not stated) | -1% | 45µM* | 50µM* | 3% | 11µM* | 2.2µM*
Nn1c(Cc2cccc3ccccc23)nnc1SCn1nnc2ccccc2c1=O | -4% | 32% | -5% | . | 4.5µM* | -14%
CC(=O)N1CCn2c3c(c4cc(C)ccc42)CCCC31 (configuration not stated) | 16% | -19% | 35µM* | -18% | -10%[12.7 µM] | -33%
S=c1[nH]c2ccccc2n2c(=S)[nH]nc12 | 7% | 19% | 50µM* | . | 1.8µM* | 22µM*
O=C(CCS(=O)(=O)c1ccc2c(c1)NC(=O)CS2)NCCc1ccccc1 | 1% | 35% | -14%[57.1 µM] | . | 17% | -1%
CCCN(C(=O)Cn1ncc2c1-c1ccccc1OC2)c1cccc(C)c1 | -8% | 24% | -1% | . | -32%[59 µM] | -5%
CC1CCN(S(=O)(=O)CCNC(=O)c2ccccc2)CC1 | 3% | 19% | -5% | 4% | 9% | -14%
O=P(O)(c1ccccc1)c1ccccc1O | 3% | 53% | -35% | 4% | 10%[59 µM] | ?
Cc1noc(C)c1-c1nccc(NC2CC2)n1 | . | . | . | . | 4%[0.501 µM] | .
c1ccc(NCc2nc3ccccc3n2CCOc2ccccc2)cc1 | 10% | -6% | ? | -14% | ? | -32%
SMILES | GLS inhibitor | HP1b chromo inh | BAZ2B block | L3MBTL1 inh | G9a block | JMJD2A Tudor
Cc1ccc(-c2nc3c4ccccc4ccn3c2CN2CCCCC2)cc1 | 8% | 2% | 50µM* | -4% | ? | ?
COc1cccc(Cn2cnc3c2c(=O)n(C)c(=O)n3C)c1 | 1% | 59% | -2% | . | 28%[59 µM] | -7%
COc1cc(C=NNc2ccc(S(=O)(=O)Nc3ccccc3C(=O)O)cc2[N+](=O)[O-])ccc1O | -10% | ? | . | ? | . | 25µM*
COc1cccc(C(=O)Nc2ccc3nc(SCC(=O)N4CCOCC4)sc3c2)c1 | 1% | 69% | -10% | . | 9%[59 µM] | -4%
Cc1ccc(C(=O)C=CC=Cc2ccccc2)cc1 | 2% | . | . | . | . | .
CCc1ccc2[nH]c(=O)c(C(c3nnnn3CCOC)N3CCN(c4ccccc4)CC3)cc2c1 (configuration not stated) | -1% | -3% | -39% | -13% | 28µM* | ?
S=c1[nH]c(-c2ccccc2)cn1/N=C/c1cccs1 | 5% | 23% | -4% | 42% | . | 3.2µM*
CCOC(=O)c1c2c3c(c(Cl)ccc3[nH]c1=O)C(=O)c1ccccc1-2 | -9% | 4% | 32µM* | -25% | ? | -24%
CC(C)c1cnc2c(c1SCC(=O)c1ccccc1)c(=O)n(C)c(=O)n2C | -1% | 24%[57 µM] | -7% | . | 13%[59 µM] | -22%
Cc1cc(=O)c(C(=O)N[C@@H](C(=O)N[C@@H]2C(=O)N3C(C(=O)O)=C(CSc4nnnn4C)CS[C@H]23)c2ccc(O)cc2)c[nH]1 | 17% | . | . | . | -1%[12.7 µM] | .
O=C(NCc1ccc(F)cc1)c1ccc(CSCc2cccc(Cl)c2)o1 | -1% | -36% | 26% | . | -5%[59 µM] | 21%
COc1cc2c(cc1OC)/C(=C/C(=O)c1ccccc1F)NCC2 | -13% | ? | ? | . | 56µM* | ?
Cc1ccc(-n2c(C)c(C)c3c(N)ncnc32)cc1 | -5% | -6% | -35% | . | ? | -34%
Cc1ccc(C(=O)Nc2nc(-c3ccccn3)cs2)s1 | 4% | 27% | 20µM* | ? | -2%[2.33 µM] | 56µM*
CCN(c1ccc(NC(=O)c2ccc(Cl)nc2)cc1)C(C)C | 0% | 29% | ? | ? | 22µM* | -15%
CC(C)(C)Nc1scc(-c2ccccc2)[n+]1-c1ccccc1 | 17% | -16% | 50µM* | . | 45µM* | -33%
O=C(CN1C(=O)COc2ccc(S(=O)(=O)N3CCOCC3)cc21)N1CCN(c2ccccc2)CC1 | 2% | 68% | 17% | . | 4%[59 µM] | -15%
O=S(=O)(Nc1cccc(Cl)c1)c1ccc2[nH]c3c(c2c1)CCCCCC3 | 2% | -4%[57 µM] | ? | . | -9%[59 µM] | ?
Cc1csc2nc3cc(C(N)=O)ccc3c(=O)n12 | 1% | 29% | 5% | . | -1%[12.7 µM] | 0%
CCOC(=O)c1cnc2c(C)cccc2c1Nc1ccc(N2CCOCC2)cc1 | . | . | 14µM* | ? | 28µM* | .
CN(C)c1ccc(C(CNC(=O)c2ccccc2F)N2CCc3ccccc32)cc1 (configuration not stated) | 32% | ? | 16µM* | . | ? | 10µM*
